This note sets out measurements from PubChem BioAssay AID652118 (Broad Institute, 2013).

The structures appear in SMILES notation. Measured potencies and affinities stand elsewhere. Active and inactive are the calls of the source.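 The calls were made as follows: active = compounds lowering cell ATP signal whose fitted half-effect concentration is at most twice the top tested dose; inconclusive = flat curves with 30 to 70% signal loss, or poor fits; inactive = the rest.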

This assay in a line: HepG2 cell cytotoxicity, dose response, cytotoxicity control, ATP luminescence, dry powder (AID 652118). Conditions: HepG2 viability, CellTiter-Glo ATP luminescence, 48 h; series mostly up to 26 µM. A general note: Cellular ATP, detected with luciferase, serves as a proxy for viable cell number.
`CCOC(=O)C1(Cc2ccccc2)CCN(Cc2ccc(O)c(Cl)c2)CC1`: the call was inactive. Consider `C/C1=C\[C@@H](O)C(C)(C)CCCC2(C)OC2C[C@@H]1OC(=O)c1ccc(O)cc1` (some centres not stated), for which the outcome was inactive.

As to `CCOC(=O)C1(CCOC)CCCN(Cc2ccc(Cl)cc2)C1` (configuration not stated), the compound was called inactive. Under `CCOC(=O)C1(CCOC)CCN(Cc2ccc(O)c(Cl)c2)CC1` stands “inactive”; under `CCOC(=O)C1(CCOc2ccccc2)CCN(Cc2ccc3[nH]c(=O)oc3c2)CC1`, “inactive”. As to `CCOC(=O)C1(CCOc2ccccc2)CCN(Cc2ccc(O)c(Cl)c2)CC1`, the compound was classed as inactive. As for `CCNC(=O)C1(CCOc2ccccc2)CCN(Cc2ccc(O)c(Cl)c2)CC1`, the entry is “inactive”; as for `CC(C)OC(=O)C1(CCOc2ccccc2)CCN(Cc2ccc(O)c(Cl)c2)CC1`, “inactive”; as for `CCOC(=O)C1(CCOc2ccccc2)CCN(Cc2ccc(OC)cc2)CC1`, “inactive”.

Consider `CCOC(=O)c1c(CN2CCN(CCO)CC2)n(-c2ccccc2)c2cc(Br)c(O)cc12`, for which the compound was called inactive.

On to `CCOC(=O)C1(CCOc2ccccc2)CCN(Cc2cccc(Cl)c2)CC1`, for which the call was inactive. As for `CCN(C)C(=O)C1(CCOc2ccccc2)CCN(Cc2ccc(O)c(Cl)c2)CC1`, the entry is “inactive”; as for `O=C(N1CCCC1)C1(CCOc2ccccc2)CCN(Cc2ccc(O)c(Cl)c2)CC1`, “inactive”; as for `C=CCOc1ccc(CN2CCC(CCOc3ccccc3)(C(=O)O)CC2)cc1Cl`, “inactive”. Under `CCOC(=O)C1CCN(C(=O)OC(C)(C)C)CC1` stands “inactive”; under `O=C(NC1CCCC1)C1(CCOc2ccccc2)CCN(Cc2ccc(O)c(Cl)c2)CC1`, “inactive”. Under `CCOC(=O)C1(CCOc2ccccc2)CCN(Cc2ccc(OC)c(Cl)c2)CC1` stands “inactive”.
